# Reference: the supplement of paper PMC6555819
# How the values were obtained:
# Assay in all cases: PBM binding z-score (relative to random genomic background probes); higher = stronger binding; sequences stand for … in GC…GCGATTGACAGCGTAGAATGAAGG
# [1] = test system: PPARg:RXRa DBDmut IVT, anti-RXR (DBD mutation: RXRa K156A/R161A, NR concentration 270 nM, RXRa partner concentration 90 nM)
# Outline: (§1)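 Probes were double-stranded and carried 34-nt variable regions with direct-repeat seeds, single-nucleotide variants, half-site ablations and random human genomic background sequences, printed on custom Agilent 4×180K protein-binding microarrays. Arrays were incubated 1 h with ligand-free nuclear receptor dimers in PBS pH 7.4, 2% milk, 0.02% Triton X-100, 1 mM DTT, 0.2 mg/mL BSA and 0.4 mg/ml salmon testes DNA. Antibodies against each partner (one per run) detected binding, and scanned fluorescence was regression-normalized. Binding z-scores use the random background probes as reference.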
# [2] = test system: PPARg:RXRa IVT, anti-PPARg (NR concentration 270 nM, RXRa partner concentration 90 nM)
# Outline: as §1
# [3] = test system: PPARg DBDmut:RXRa IVT, anti-PPARg (DBD mutation: PPARg1 K132A/R137A, NR concentration 270 nM, RXRa partner concentration 90 nM)
# Outline: as §1
# [4] = test system: PPARg DBDmut IVT, anti-PPARg (DBD mutation: PPARg1 K132A/R137A, NR concentration 270 nM)
# Outline: as §1
# [5] = test system: PPARg homodimer (NR concentration 180 nM)
# Outline: as §1
# [6] = test system: PXR:RXRa (NR concentration 270 nM, RXRa partner concentration 90 nM)
# Outline: as §1
# [7] = test system: PXR homodimer (NR concentration 270 nM)
# Outline: as §1
# [8] = test system: RARa:RXR (NR concentration 270 nM, RXRa partner concentration 90 nM)
# Outline: as §1
# [9] = test system: RARa homodimer (NR concentration 270 nM)
# Outline: as §1
# [10] = test system: RARb:RXRa (NR concentration 270 nM, RXRa partner concentration 90 nM)
# Outline: as §1
# [11] = test system: RARb homodimer (NR concentration 270 nM)
# Outline: as §1
# [12] = test system: RARg:RXRa (NR concentration 270 nM, RXRa partner concentration 90 nM)
# Outline: as §1
# [13] = test system: RARg homodimer (NR concentration 270 nM)
# Outline: as §1
# [14] = test system: RXRa DBDmut IVT, anti-RXR (DBD mutation: RXRa K156A/R161A, NR concentration 90 nM)
# Outline: as §1
# [15] = test system: RXRa homodimer (NR concentration 180 nM)
# Outline: as §1
# [16] = test system: THRa:RXRa (NR concentration 90 nM, RXRa partner concentration 90 nM)
# Outline: as §1
# [17] = test system: THRa homodimer (NR concentration 90 nM)
# Outline: as §1
# [18] = test system: VDR homodimer (NR concentration 270 nM)
# Outline: as §1
Sequence,PBM binding z-score [1],PBM binding z-score [2],PBM binding z-score [3],PBM binding z-score [4],PBM binding z-score [5],PBM binding z-score [6],PBM binding z-score [7],PBM binding z-score [8],PBM binding z-score [9],PBM binding z-score [10],PBM binding z-score [11],PBM binding z-score [12],PBM binding z-score [13],PBM binding z-score [14],PBM binding z-score [15],PBM binding z-score [16],PBM binding z-score [17],PBM binding z-score [18]
TCTTGTAGATCAAGCTGGTTAAGAAAGCCTGAGT,1.49,0.0134,0.281,0.0135,-0.627,0.0638,0.0966,-0.059,-0.593,-0.304,-0.589,-0.384,-0.528,0.614,-0.39,-0.367,-0.87,-0.547
TCTATTAGTTGATTACGGCAACCGAAACAGCGGA,2.26,0.246,1.27,1.25,1.11,0.471,0.751,0.595,1.59,0.331,-0.0417,0.252,0.426,1.38,0.521,0.122,0.312,0.575
ACTCGGAGGACAAAGGTCAGAGATACGCCAGTGA,0.715,3.35,0.221,-0.524,4.07,4.02,0.592,5.15,1.44,4.56,4.52,6.21,5.31,1.01,5.52,3.61,0.755,1.56
TCGTATAGGTAAAAGGTGAAAGTCGGTGTGGTAA,3.45,3.77,0.0937,0.179,2.3,1.96,1.02,3.01,1.25,2.08,2.13,2.13,0.793,1.59,3.14,1.85,0.583,0.462
ACTATTAGTTGAGACGGGGGCAACCGATAGGTTG,1.48,3.27,5.1,7.99,1.63,2.63,0.549,2.25,0.997,1.94,1.92,2.03,1.77,1.55,1.42,3.01,1.12,1.98
CCTAGTTGGTCAAGGTCACACTCGCTATAGGTAC,2.46,3.35,0.792,0.878,3.44,3.95,2.21,4.18,2.57,3.85,4.05,4.19,4.5,2.44,3.96,3.92,4.03,3.42
CCTAGTTGGTCAGGAGGTCACACCCCGGATATGA,1.1,3.66,0.426,0.108,3.14,4.1,1.16,4.24,2.03,3.71,4.41,5.03,4.13,0.124,4.77,3.74,2.36,2.96
TTGAGTAGGTTAGTCGGGGCATTCAGCCAACATA,3.52,3.36,0.385,0.257,0.88,0.618,0.715,0.545,0.987,0.733,0.969,0.218,0.145,0.265,0.0452,1.43,0.699,1.25
